# Reference: PubChem BioAssay AID504706 (National Center for Advancing Translational Sciences (NCATS), 2011)
# Out of some 320,000 compounds screened, about 200 (0.062%) were called active. A call without a number means that no potency is given here. Roughly 6% stayed inconclusive and do not appear here. Calls follow the shape of the dose curve; as a rule, active = well fitted activation curve with a large enough effect; inconclusive = small, poorly fitted or top-dose-only effect; inactive = no such curve, though single readings can be large or run the other way. For the sample, actives were picked, then their nearest neighbours and some compounds at random.
# Assay: qHTS assay for re-activators of p53 using a Luc reporter; also: nearly all actives have a fitted effect of over 45% in size
# Settings: H1299 p53-A138V BP100-luciferase reporter, luminescence, 24 h; series mostly up to 92.2 µM
# Excerpt: The p53 tumor suppressor plays a key role in suppression of tumorigenesis and in human carcinogenesis. It is frequently found inactivated in human cancers, mainly by point mutation. These point mutations are found in a wide variety of human cancers and a majority of them affect the DNA binding domain of the protein. The point mutations either alter native p53 conformation or abolish DNA contact. Additionally, cancer cells with p53 mutations are more resistant to chemo-radiation therapies. In order to find activators to reactivate this important protein, a cell-based screen for p53-dependent luciferase-reporter expression was developed. A p53-null H1299 lung cancer cell line was stably co-transfected with a temperature sensitive p53 mutant, p53-A138V, and a p53-responsive BP100-luciferase reporter. This cell model has previously been characterized in a gene chip profiling experiment for p53 activation. By lowering the culture temperature from 37 deg C (mutant p53 conformation) to 32 deg C (w.t. p53 conformation), a 30-60 fold increase in activation of luciferase activity is observed. At assay temperate, 37 deg C, basal reporter expression is very low and after the addition of detection reagent, a luminescent read-out is carried out. NIH Chemical Genomics Center [NCGC] NIH Molecular Libraries Probe Production Centers Network [MLPCN] MLPCN Grant: DA031088-01A1 Assay Provider (PI): Yi Sung, University of Michigan at Ann Arbor
# 5ul of 1000 cells per well are dispensed in all wells except column 4, into white solid-bottom TC-treated Kalypsys plates. The cells are kept in Opti-MEM and supplemented with 10% FBS and dispensed using a Multidrop (Thermo). Then using the Kalypsys pin-tool, 23nl of compounds are pinned. The compounds are starting concentration at 10mM, with 1:5 dilution, 4 points, and the control compound nocodazole is pinned in column 1 at 25mM, 1:3 dilution, in duplicate, 25mM nocodazole is pinned in column 2. Please note, all concentrations are working concentrations. 5ul of 1pM purified luciferase enzyme is dispensed using the Kalypsys dispenser in column 4. Plates are incubated for 24 hrs at 37 deg C, 5% CO2, and 95% humidity. Then 4ul of the detection reagent Amplite (ABD Bioquest) is added using the Kalypsys dispenser. Plates are incubated for 10 min at ambient room temperature and are then read on the ViewLux (Perkin Elmer) using a clear filter for a luminescent read-out.
# Potency is read from the fitted curve at half-maximal effect.
row,Compound,Potency
1,COc1ccc(CNC(=O)C[C@H]2C[C@H](C(=O)N3CCOCC3)[C@@]3(CCC4CCCC4)c4[nH]c5ccc(Cl)cc5c4CCN3C2=O)cc1OC,inactive
2,O=C(NC(=S)Nc1ccc(Br)cc1F)C1CCCCC1,inactive
3,C[C@H](CO)N1C[C@H](C)[C@@H](CN(C)Cc2ccc(-c3ccccc3)cc2)Oc2ccc(NC(=O)Cn3cnnn3)cc2C1=O,inactive
4,CC(C)(C)OC(=O)C[C@@H]1C/C=C\C[C@H](CC(=O)N[C@@H](CO)Cc2ccccc2)C(=O)N[C@H](Cc2ccccc2)COC1=O,inactive
5,Cc1cc(N)n2nc(-c3ccc(C(C)(C)C)cc3)cc2n1,11.2 µM (active)
6,Cc1cc(NC(=O)CSCC(=O)NC(C)c2ccccc2)no1 (stereo unspecified),inactive
7,O=C1CCC/C=C\C[C@@H](CC(=O)N(CCO)Cc2ccccc2)C(=O)NCCO1,inactive
8,CC(=C/c1ccccc1)/C=N/NC(=O)c1cc(C)oc1C,11.2 µM (active)
9,Cc1c(NC(=O)C(C)OC(=O)c2ccccc2O)c(=O)n(-c2ccccc2)n1C (stereo unspecified),inactive
10,C=CC[C@@H](Cc1ccc(F)cc1)C(=O)OC[C@H]1CCCN1C(=O)[C@H](CC=C)CC(=O)N(CCO)Cc1ccccc1,inactive
11,COC(=O)c1ccc(CNC(=O)c2ccc(S(=O)(=O)N3CCCCCC3)cc2)cc1,inactive
12,CSCCC1NC(=O)N(CC(=O)Nc2cccc(S(=O)(=O)N3CCCCCC3)c2)C1=O (stereo unspecified),inactive
13,O=C1c2ccccc2[C@@H]2C[C@@H](O)[C@H](Nc3ccccc3Cl)CCN12,inactive
14,COc1cc(NC(=O)c2[nH]cnc2C(N)=O)cc(C(=O)Nc2cccc(C(F)(F)F)c2)c1,inactive
15,CCC(CO)Oc1cc(NCc2ccccc2)c2ncn(C3CCCC3)c2c1 (stereo unspecified),inactive
16,C=CC[C@@H](CC(=O)NCCO)C(=O)N[C@H](C)COC(=O)[C@@H](CC=C)CC(=O)OC(C)(C)C,inactive
17,COc1ccc2nc3n(c(=O)c2c1)-c1cc(C)ccc1C(=O)NC3Cc1ccc(O)cc1 (stereo unspecified),inactive
18,Cc1ccc(CNC(=O)Cn2cnc3c(NCc4ccccc4)ncnc32)o1,inactive
19,COc1ccc2nc3n(c(=O)c2c1)-c1ccc(Cl)cc1C(=O)NC3Cc1ccccc1 (stereo unspecified),inactive
20,Cc1ccc(S(=O)(=O)N2CCN(C(=O)COC(=O)CNC(=O)c3ccc(C(C)(C)C)cc3)CC2)c(C)c1,inactive
21,COCCN(CCOC)S(=O)(=O)NC[C@H]1O[C@@H](n2cnc3c(N)ncnc32)[C@H](O)[C@@H]1O,inactive
22,COc1ccc(C(C(O)C(=O)c2c[nH]c3ccccc23)N2CCN(c3ccccc3)CC2)cc1 (stereo unspecified),inactive
23,C=CCC[C@@H](Cc1ccc(F)cc1)C(=O)O[C@H](CNC(=O)[C@H](CC=C)CC(=O)N(CCO)Cc1ccccc1)c1ccccc1,inactive
24,CCCCC[C@@H]1C=C(C(=O)O)[C@H](c2ccc(C#N)cc2)N1S(=O)(=O)c1ccc(C)cc1,inactive
25,CN(C(=O)c1cccc(NC(=O)C2CCN(C(=O)OC(C)(C)C)CC2)c1)C1CCC1,inactive
26,COc1ccc2[nH]c3c(c2c1)CCN1C(=O)C(CC(=O)NCCc2ccccn2)C[C@H](C(=O)N2CCOCC2)[C@@]31C (stereo partly specified),inactive

row,Compound,Potency
1,CCN1C[C@@H]2[C@@H]3C(=O)N(Cc4ccccc4)C(=O)[C@@H]3[C@](Cc3ccccc3)(C(=O)OC)N2C1=NC1CCCCC1,inactive
2,Cc1cc(C(=O)NNC(=O)c2ccccc2O)c(C)o1,inactive
3,CC[C@@H](C)[C@@H]1CN([C@@H](C)CN2CCC[C@H]2CN2C(N)=NC[C@H]2C(C)C)C(=N)N1CCc1ccc(Cl)c(Cl)c1,inactive
4,CCC(C)c1ccc(NC(=O)COC(=O)C2CCCC2)cc1 (stereo unspecified),inactive
5,O=C1CCC/C=C/C[C@@H](CC(=O)N(CCO)Cc2ccccc2)C(=O)NC[C@H](c2ccccc2)O1,inactive
6,CC1CCCN(c2ccc(C(=O)NCCc3ccccc3)cn2)C1 (stereo unspecified),35.5 µM (active)
7,Cc1cccc(-c2noc(CCC(=O)NC3CCCC3)n2)c1,inactive
8,CC(=O)Nc1ccc(NC(=S)NC(=O)/C=C/c2ccccc2)cc1,inactive
9,COc1ccc(CNc2nc(NCc3ccc(OC)cc3)c3ncn(C4CCCC4)c3n2)cc1,inactive
10,CC(C)CC1NC(=O)c2cc(Cl)ccc2-n2c1nc1ccccc1c2=O (stereo unspecified),inactive
11,CC[C@]12c3[nH]c4ccc(Cl)cc4c3CCN1C(=O)[C@@H](CC(=O)NCCCOC)C[C@@H]2C(=O)N1CCN(C(=O)c2ccco2)CC1,inactive
12,O=C(COC(=O)c1cccc(Cl)c1)NC(=O)NCc1ccccc1,inactive
13,Oc1ccc(Br)cc1/C=N/Nc1ccccn1,28.2 µM (active)
14,O=C(COC(=O)c1cc[n+]([O-])cc1)Nc1ccc(Cl)c(C(F)(F)F)c1,inactive
15,Cc1ccc(C(=O)NCC(=O)NC2CC2)cc1,inactive
16,C#CCOCCOCCOCCNc1nc(N2CCN(C(=O)[C@H](CCC(=O)O)n3cc(CN)nn3)CC2)nc(N2CCN(C(=O)[C@H](CCC(=O)O)n3cc(CN)nn3)CC2)n1,inactive
17,CCN(C[C@H]1N[C@@](CC)(C(=O)OC)[C@H]2C(=O)N(Cc3ccccc3)C(=O)[C@@H]12)S(=O)(=O)c1ccccc1,inactive
18,O=C(COC(=O)CSc1ccccc1)Nc1ccc(F)cc1F,inactive
19,Cc1ccc(S(=O)(=O)Nc2ccc3c(c2)C(=O)N([C@H](C)CO)C[C@@H](C)[C@@H](CN(C)C(=O)Nc2cccc4ccccc24)O3)cc1,inactive
20,CCn1c(=S)[nH]c2cc(S(=O)(=O)N3CCOCC3)ccc21,inactive
21,O=C(NCCc1ccccc1)c1ccc2c(c1)N(Cc1ccccc1)CCS2,inactive
22,CN(C)C(=O)CCc1ccc2c3c([nH]c2c1)[C@]1(C)[C@@H](C(=O)N2CCOCC2)C[C@H](CC(=O)NCCc2ccccn2)C(=O)N1CC3,inactive
23,COc1ccc(-c2nc3cc(C)ccn3c2NC2CCCCC2)cc1SC1CCCCC1,inactive
24,Cn1c(N)c(C(=O)COC(=O)c2cccc(S(=O)(=O)N3CCOCC3)c2)c(=O)n(C)c1=O,inactive
25,COc1ccc2[nH]cc(/C=C(/C#N)S(=O)(=O)c3ccccc3)c2c1,inactive
